Values joined by “and” are separate entries in the source; they are usually repeats but may differ in a detail not shown here. Equal entries are not always repeated. Results filed as inconclusive are left out. Entries that show only a call come without a potency. A number with no mark means an inactive call. Active and inactive are the calls of the source. The call rests on the fitted dose curve; in most records, active means well fitted cell-killing curve with a large enough effect in the repeat runs; inconclusive means weak or mixed curves, or effect the other way; inactive means no such curve, though single readings can be large or run the other way.
assay: qHTS assay to identify small molecule antagonists of the peroxisome proliferator-activated receptor gamma (PPARg) signaling pathway - cell viability counter screen (AID 743194); settings: PPARg-bla HEK293H viability, CellTiter-Glo luminescence, 17 h, co-treated with 50 nM rosiglitazone; series mostly up to 62.6 µM; activity change, negative = cytotoxicity: at the top concentration; further: nearly all actives have a fitted effect of over 55% in size
Excerpt: U.S. Tox21 Program National Center for Advancing Translational Sciences [NCATS] NIH Chemical Genomics Center [NCGC] U.S. Environmental Protection Agency [EPA] National Institutes of Environmental Health Sciences [NIEHS] National Toxicology Program [NTP] U.S. Food and Drug Administration [FDA] Tox21 Assay Overview: The peroxisome proliferator-activated receptors (PPARs) are lipid-activated transcription factors of the nuclear receptor superfamily with three distinct subtypes namely PPAR alpha, PPAR delta (also called PPAR beta) and PPAR gamma (PPARg). All these subtypes heterodimerize with Retinoid X receptor (RXR) and these heterodimers regulate transcription of various genes. PPAR-gamma receptor (glitazone receptor) is involved in the regulation of glucose and lipid metabolism. To identify the compounds that activate PPAR-gamma signaling, GeneBLAzer PPAR gamma UAS-bla HEK293H cell line (Invitrogen, Carlsbad, CA, USA) containing a beta-lactamase reporter gene under the control of an Upstream Activator Sequence (UAS) was used to screen the Tox21 compound library. The cytotoxicity of the Tox21 compound library against the PPARg-bla cell line was tested in parallel by measuring the cell viability using CellTiter-Glo assay in the same wells.
Tox21 Assay Protocol Summary: PPARg-bla cells were dispensed at 3000 cells/5uL/well in 1536-well black wall/clear bottom plates using a Multidrop Combi (Thermo Fisher Scientific, Waltham, MA) dispenser. After the assay plates were incubated at 37 C and 5% CO2 for 5 h, 23 nL of compounds dissolved in DMSO, positive controls or DMSO only was transferred to the assay plate by a Pintool station (Kalypsys, San Diego, CA), followed by addition of 1ul Rosiglitazone (50 nM, final concentration in the wells). The assay plates were incubated at 37 C for 17 h, and then 1 uL of LiveBLAzerTM B/G FRET substrate was added using a Bioraptr Flying Reagent Dispenser (FRD) workstation (Beckman Coulter, Indianapolis, IN, USA). The assay plates were incubated at room temperature for 1 h and fluorescence intensity was measured by an Envision plate reader (PerkinElmer, Shelton, CT). For cell viability readout that measures cytotoxicity, 4 ul/well of CellTiter-Glo reagent was added into the assay plates using a Flying Reagent Dispenser. After 30 min incubation at room temperature, the luminescence intensity in the plates was measured using a ViewLux plate reader (PerkinElmer).
Potency means the concentration at half of the fitted maximal effect.

Row | Compound | Potency | activity change, negative = cytotoxicity
1 | CC(=O)Nc1c(I)c(NC(C)=O)c(I)c(C(=O)O)c1I | inactive | 
2 | CC(=O)C(=O)O | inactive | 
3 | CC(=O)CCC(=O)O | inactive | 
4 | CN(C)CCOC(C)(c1ccccc1)c1ccccn1 (stereo not given) | inactive | 
5 | CCCCC1(COC(=O)CCC(=O)O)C(=O)N(c2ccccc2)N(c2ccccc2)C1=O | inactive | 
6 | CC(C)NCC(O)c1ccc(O)c(O)c1 (stereo not given) | inactive | 
7 | Cc1cc(=O)oc2cc(O)ccc12 | inactive | 
8 | O=c1[nH]cc(F)c(=O)[nH]1 | inactive | 
9 | O=C1c2c(O)cccc2Cc2cccc(O)c21 | inactive | 
10 | O=C1O[C@H]([C@@H](O)CO)C(O)=C1O | inactive | 
11 | Nc1ccc2c(c1)CN1C(=O)c3ccccc3C1=N2 |  | -13.6% [at 29.1 µM]
12 | C=CCc1ccc(O)c(OC)c1 | inactive | 
13 | Nc1ccc(S(N)(=O)=O)cc1 | inactive | 
14 | COc1ccc(CN(CCN(C)C)c2ccccn2)cc1 | inactive | 
15 | C[C@](N)(Cc1ccc(O)c(O)c1)C(=O)O | inactive | 
16 | CCCc1cc(=O)[nH]c(=S)[nH]1 | inactive | 
17 | COc1ccc(OC(F)(F)F)cc1CN[C@H]1CCCN[C@H]1c1ccccc1 |  | -21.9%
18 | Cn1c(=O)c2c(ncn2C)n(C)c1=O | inactive | 
19 | C/C=C/C=C/C(=O)O | inactive | 
20 | Oc1ccccc1 | inactive | 

Row | Compound | Potency | activity change, negative = cytotoxicity
21 | Cc1ncc([N+](=O)[O-])n1CCO | inactive | 
22 | Nc1c(N=Nc2ccc(-c3ccc(N=Nc4cc(S(=O)(=O)O)c5ccccc5c4N)cc3)cc2)cc(S(=O)(=O)O)c2ccccc12 |  | 37.3%
23 | NS(=O)(=O)O | inactive | 
24 | Cc1cn([C@H]2C=C[C@@H](CO)O2)c(=O)[nH]c1=O | inactive | 
25 | CN1CCC[C@H]1c1cccnc1 | inactive | 
26 | Nc1c2c(nc3ccccc13)CCCC2 | inactive | 
27 | COc1ccc2cc(S(=O)(=O)N[C@H](CC(=O)N[C@H](Cc3ccc(CN4[C@H](C)CCC[C@@H]4C)cc3)C(=O)N(C)C(C)C)c3ccc4c(c3)OCO4)ccc2c1 | 46.3 µM (active) | 
28 | CN(C)CCOC(c1ccccc1)c1ccccc1 | inactive | 
29 | O=C(O)c1ccccc1 | inactive | 
30 | CCCCCCc1ccc(O)cc1O |  | -0.894%
31 | CCCCOC(=O)c1ccc(O)cc1 | inactive | 
32 | CCCCCCCCCCCCCCCC[N+](C)(C)Cc1ccccc1 | 25.3 µM (active) and 17.7 µM (active) and 33.5 µM (active) | 
33 | CCCCCCCC(=O)OCC(COC(=O)CCCCCCC)OC(=O)CCCCCCC | inactive | 
34 | COc1ccc2c(c1)c(CC(=O)O)c(C)n2C(=O)c1ccc(Cl)cc1 | inactive | 
35 | NC1CCCCC1 | inactive | 
36 | CC(=O)CC(c1ccccc1)c1c(O)c2ccccc2oc1=O (stereo not given) | inactive | 
37 | CN1[C@@H]2CC(OC(=O)[C@H](CO)c3ccccc3)C[C@H]1[C@@H]1O[C@@H]12 (stereo not given in full) | inactive | 
38 | CCCCNC(=O)NS(=O)(=O)c1ccc(C)cc1 | inactive | 
39 | O=CC(=O)c1ccccc1 |  | -24.4%
40 | CC12CCC(CC1)C(C)(C)O2 | inactive | 
